Molecular target: NT5C3L
Test: pooled miR-30 sensor sort-seq; sequence = guide strand
Conditions: shRNA

Compared with TAGCCCGTTGACCACATCCAGA, AAACTTCTGAATCTTCTGCTGA is higher in sensor-assay potency score (higher = more potent): -1.7 for the first, -0.000526 for the second.

Compared with TAGAGCACTGACATGCTGTGGT, ATTGGACTCTCTAACCACCTGG is higher in sensor-assay potency score (higher = more potent): 0.517 for the first, 0.547 for the second.

TTGCATTGGACTCTCTAACCAC was tested, and the sensor-assay potency score (higher = more potent) was -0.0742.

Molecular target: NTHL1
Test: as above
Conditions: shRNA

Compared with TTTTCCTCGCTTCTGCTGCAGC, TCATCTGTCTGCAGGATGCTGT is higher in sensor-assay potency score (higher = more potent): -0.814 for the first, -0.751 for the second.

Compared with ATGTATTTCACCTTGCTCCTCC, TTGGTTGCCTTCTTGGTCCACC is lower in sensor-assay potency score (higher = more potent): 0.0621 for the first, -0.633 for the second.

Going from TTTTTGTTCCTCATGGCACGGA to TTCTGTGCACATGCGTGTCCAC, the sensor-assay potency score (higher = more potent) falls from 0.281 to -0.487.

Going from TTGATGTATTTCACCTTGCTCC to TTCTTGGTCCACCTCAGCCTGT, the sensor-assay potency score (higher = more potent) falls from -0.737 to -1.58.

Compared with TATTTCACCTTGCTCCTCCAGA, ATCAGTGACAGCAGCACCTGGT is lower in sensor-assay potency score (higher = more potent): -0.193 for the first, -0.43 for the second.

Going from TTGACCAGCTGTTGCTGCCAGT to TAGATGAGCTTGCCCAGCGTGG, the sensor-assay potency score (higher = more potent) falls from -1.05 to -1.11.

Molecular target: NTM
Test: as above
Conditions: shRNA

First: TTGGCTTCTGAAATGTATGGTG
Second: TTTGTCATCCTTGTACCACTGG
The sensor-assay potency score (higher = more potent) of the first is lower: 0.211 for the first, 0.733 for the second.

First: TTGAAGAAGATGAGTTTTGAGA
Second: AATCAGTCTTTTGTCATCCTTG
The sensor-assay potency score (higher = more potent) of the first is higher: -0.515 for the first, -0.561 for the second.

First: TTGCACAATGAGGTGGACCCTA
Second: TTGCTCAGAAGGACCACGCGAG
The sensor-assay potency score (higher = more potent) of the first is lower: -0.498 for the first, -0.271 for the second.

Going from TTCTTTCCTTCAATCAGTCTTT to TCTGTCTGCACCGAGCAGGTGT, the sensor-assay potency score (higher = more potent) falls from -0.442 to -0.506.

Work on TTGTCTGTCTGCACCGAGCAGG yielded a sensor-assay potency score (higher = more potent) of -0.782.

Molecular target: NTRK2
Test: as above
Conditions: shRNA

First: TATGAAACAAAACAAAACCTTT
Second: TTCACTGCCACCAAGATCTTGT
The sensor-assay potency score (higher = more potent) of the first is lower: -1.09 for the first, 0.258 for the second.

First: TATTAGGAACCGGATCACCTGC
Second: TTTCCTAGACAAACTCGTCAGT
The sensor-assay potency score (higher = more potent) of the first is lower: -1.01 for the first, -0.24 for the second.

First: TTGCCTTTCACAGTGAATGGAA
Second: TATAGAACCACTGAAGCGCTGG
The sensor-assay potency score (higher = more potent) of the first is lower: 0.0334 for the first, 0.358 for the second.

First: TTGTTTGACAGCTGGTACCAGG
Second: TTGATGTGCTGAACAAATGTGT
The sensor-assay potency score (higher = more potent) of the first is lower: -0.771 for the first, 0.264 for the second.

First: TCGTTGATGATTTCTAACCTTT
Second: TTTATCAGTGACGTCTGTGGAA
The sensor-assay potency score (higher = more potent) of the first is lower: -0.793 for the first, -0.0514 for the second.

Compared with TTCAACATCATCTTCGTTGATG, TTTAGTACAGATGTATTTGGAC is lower in sensor-assay potency score (higher = more potent): -0.198 for the first, -0.241 for the second.
